In PubChem BioAssay (EPA / NIEHS) one finds outcome and AC50 data, which are given here for six compounds.

Read-out in test [1]: Urokinase-type plasminogen activator receptor (uPAR), PLAUR (gene 5329)
The experiment in a line: BSK_CASM3C_uPAR: BioMAP Diversity Plus: CASM3C Assay for Urokinase-type plasminogen activator receptor (uPAR) Biomarker Activity (AID 2283054).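 Note: cell-surface uPAR protein level quantified by ELISA.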 Particulars: primary human coronary artery smooth muscle cells; actives raise or lower the signal.

Read-out in test [2]: Vascular cell adhesion molecule 1 (VCAM1), VCAM1 (gene 7412)
The experiment in a line: BSK_CASM3C_VCAM1: BioMAP Diversity Plus: CASM3C Assay for Vascular cell adhesion molecule 1 (VCAM1) Biomarker Activity (AID 2283055).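 Note: VCAM-1 protein level quantified by ELISA on the cells.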 Particulars: primary human coronary artery smooth muscle cells; actives raise or lower the signal.

Read-out in test [3]: Collagen III, COL3A1 (gene 1281)
Briefly: BSK_hDFCGF_CollagenIII: BioMAP Diversity Plus: hDFCGF Assay for Collagen III Biomarker Activity (AID 2283056). Particulars: primary human foreskin fibroblasts; actives raise or lower the signal. Put shortly: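 ELISA readout of Collagen III in human dermal (foreskin) fibroblasts, taken 24 h post-treatment. Gain or loss relative to DMSO vehicle fitted in both directions.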

Read-out in test [4]: Epidermal growth factor receptor (EGFR), EGFR (gene 1956)
The experiment in a line: BSK_hDFCGF_EGFR: BioMAP Diversity Plus: hDFCGF Assay for Epidermal growth factor receptor (EGFR) Biomarker Activity (AID 2283057). Particulars: primary human foreskin fibroblasts; actives raise or lower the signal. The procedure, abridged:
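ELISA readout of EGFR on human dermal fibroblasts (primary foreskin cells), 24 h post-dosing; bidirectional curve fit vs DMSO baseline, gain or loss of signal scored.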

Test [5] in a line: BSK_hDFCGF_Proliferation: Cell Proliferation Assessment in the BioMAP Diversity Plus: hDFCGF Assay (AID 2283059).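 Note: curves fitted for both rise and fall of signal versus DMSO baseline.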 Particulars: primary human foreskin fibroblasts. The procedure, abridged:
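This proliferation readout used SRB total-protein staining of human foreskin fibroblasts […], normalized to DMSO with bidirectional curve fitting.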

Read-out in test [6]: Macrophage colony-stimulating factor (MCSF), CSF1 (gene 1435)
The experiment in a line: BSK_hDFCGF_MCSF: BioMAP Diversity Plus: hDFCGF Assay for Macrophage colony-stimulating factor (MCSF) Biomarker Activity (AID 2283060). Particulars: primary human foreskin fibroblasts; actives raise or lower the signal. The procedure, abridged: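 M-CSF levels read by ELISA at 24 h post-dosing in human skin fibroblasts. Parallel cultures stained with SRB assessed cytotoxicity at the same time point; response fitted in both directions against the DMSO baseline.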

Read-out in test [7]: TIMP metallopeptidase inhibitor 1 (TIMP1), TIMP1 (gene 7076)
The experiment in a line: BSK_hDFCGF_TIMP1: BioMAP Diversity Plus: hDFCGF Assay for TIMP metallopeptidase inhibitor 1 (TIMP1) Biomarker Activity (AID 2283062). Conditions: primary human foreskin fibroblasts; actives raise or lower the signal. Put shortly:
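TIMP-1 measured by ELISA 24 h after chemical dosing of primary human skin fibroblasts, with gain or loss fitted relative to DMSO. Parallel SRB staining (560 nm) monitored overt cytotoxicity.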

Read-out in test [8]: Monokine induced gamma interferon (MIG), CXCL9 (gene 4283)
The experiment in a line: BSK_hDFCGF_MIG: BioMAP Diversity Plus: hDFCGF Assay for Monokine induced gamma interferon (MIG) Biomarker Activity (AID 2283063). Conditions: primary human foreskin fibroblasts; actives raise or lower the signal. Put shortly:
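Human primary foreskin fibroblasts in the hDFCGF system, exposed to test chemical for 24 h; MIG measured by ELISA. Bidirectional curve fitting against DMSO negative control as activity baseline.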

Read-out in test [9]: Matrix Metallopeptidase 1 (MMP1), MMP1 (gene 4312)
Briefly: BSK_hDFCGF_MMP1: BioMAP Diversity Plus: hDFCGF Assay for Matrix Metallopeptidase 1 (MMP1) Biomarker Activity (AID 2283064). Particulars: primary human foreskin fibroblasts; actives raise or lower the signal. The procedure, abridged:
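Human foreskin fibroblasts exposed to chemical for 24 h; MMP1 detected by ELISA, with DMSO as baseline for bidirectional fitting.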

Read-out in test [10]: Vascular cell adhesion molecule 1 (VCAM1), VCAM1 (gene 7412)
Briefly: BSK_hDFCGF_VCAM1: BioMAP Diversity Plus: hDFCGF Assay for Vascular cell adhesion molecule 1 (VCAM1) Biomarker Activity (AID 2283065).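 For AC50: VCAM-1 protein level quantified by ELISA after 24 h chemical exposure.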 Conditions: primary human foreskin fibroblasts; actives raise or lower the signal. The procedure, abridged: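 ELISA readout of VCAM-1 on human dermal fibroblast primary cultures, 24 h after chemical exposure. Gain or loss of signal fitted in both directions against DMSO baseline.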

Read-out in test [11]: Plasminogen activator inhibitor-1 (PAI1), SERPINE1 (gene 5054)
The experiment in a line: BSK_hDFCGF_PAI1: BioMAP Diversity Plus: hDFCGF Assay for Plasminogen activator inhibitor-1 (PAI1) Biomarker Activity (AID 2283066). Conditions: primary human foreskin fibroblasts; actives raise or lower the signal. The procedure, abridged: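 ELISA readout of PAI-1 from primary human skin fibroblast cultures, 24 h after compound addition. Gain or loss of signal was fitted bidirectionally against DMSO baseline.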

Read-out in test [12]: Intercellular Adhesion Molecule 1 (ICAM1), ICAM1 (gene 3383)
The experiment in a line: BSK_KF3CT_ICAM1: BioMAP Diversity Plus: KF3CT Assay for Intercellular Adhesion Molecule 1 (ICAM1) Biomarker Activity (AID 2283067). Conditions: primary human keratinocytes with fibroblasts; actives raise or lower the signal. Put shortly:
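Cell-surface ICAM-1 was measured by ELISA 24 h after dosing primary human skin keratinocytes co-cultured with fibroblasts. Parallel SRB staining tracked overt cytotoxicity. Gain or loss of signal was fitted relative to DMSO.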

Read-out in test [13]: Interferon-gamma inducible Protein 10 (IP10), CXCL10 (gene 3627)
The experiment in a line: BSK_KF3CT_IP10: BioMAP Diversity Plus: KF3CT Assay for Interferon-gamma inducible Protein 10 (IP10) Biomarker Activity (AID 2283068). Conditions: primary human keratinocytes with fibroblasts; actives raise or lower the signal. The procedure, abridged:
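Signal is secreted/surface IP-10 by ELISA in a human primary skin co-culture of keratinocytes and foreskin fibroblasts, taken 24 h post-dosing; DMSO served as negative control.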

A short description of test [14]: BSK_KF3CT_SRB: Viability Assessment in the BioMAP Diversity Plus: KF3CT Assay (AID 2283069). Conditions: primary human keratinocytes with fibroblasts. Put shortly:
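Overt cytotoxicity is assessed as total protein by sulforhodamine B staining in parallel human skin co-cultures at 24 h after dosing. DMSO serves as negative control and baseline.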

Read-out in test [15]: Interleukin-1 alpha (IL1a), IL1A (gene 3552)
Briefly: BSK_KF3CT_IL1a: BioMAP Diversity Plus: KF3CT Assay for Interleukin-1 alpha (IL1a) Biomarker Activity (AID 2283070). Particulars: primary human keratinocytes with fibroblasts; actives raise or lower the signal. The procedure, abridged: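 Readout is IL-1a level by ELISA, compared bidirectionally with DMSO as baseline. Cells: human keratinocytes co-cultured with foreskin fibroblasts, harvested 24 h post-dose.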

Read-out in test [16]: TIMP metallopeptidase inhibitor 2 (TIMP2), TIMP2 (gene 7077)
The experiment in a line: BSK_KF3CT_TIMP2: BioMAP Diversity Plus: KF3CT Assay for TIMP metallopeptidase inhibitor 2 (TIMP2) Biomarker Activity (AID 2283071). Conditions: primary human keratinocytes with fibroblasts; actives raise or lower the signal. The procedure, abridged: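 ELISA readout of TIMP-2 in keratinocyte plus foreskin fibroblast co-cultures (human skin primary cells), 24 h post-dose. Gain or loss of signal fitted relative to DMSO.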

Read-out in test [17]: Transforming growth factor beta 1 (TGFb1), TGFB1 (gene 7040)
Briefly: BSK_KF3CT_TGFb1: BioMAP Diversity Plus: KF3CT Assay for Transforming growth factor beta 1 (TGFb1) Biomarker Activity (AID 2283072). Conditions: primary human keratinocytes with fibroblasts; actives raise or lower the signal. Put shortly: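 Read-out: ELISA for TGF-b1 in keratinocyte/foreskin fibroblast human skin co-culture, 24 h after dosing; bidirectional curve fit vs DMSO baseline; gain or loss of signal scored.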

Read-out in test [18]: C-C motif chemokine 2 (Homo sapiens) (UniProt P13500)
Briefly: BSK_KF3CT_MCP1: BioMAP Diversity Plus: KF3CT Assay for Monocyte Chemoattractant Protein 1 (MCP1/CCL2) Biomarker Activity (AID 2283073). Particulars: primary human keratinocytes with fibroblasts; actives raise or lower the signal. The procedure, abridged: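 ELISA read-out of MCP-1, 24 h post-dose, in primary human skin keratinocytes co-cultured with fibroblasts. Parallel SRB staining monitors cytotoxicity; changes fitted both directions relative to DMSO.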

A short description of test [19]: BSK_hDFCGF_SRB: Viability Assessment in the BioMAP Diversity Plus: hDFCGF Assay (AID 2283061).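 Note: cells exposed to compound for 24 h before the read.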 Particulars: primary human foreskin fibroblasts. The procedure, abridged:
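Viability was read as total protein: after 10% TCA fixation, wells were stained with 0.1% sulforhodamine B and read at 560 nm. Primary human foreskin fibroblasts were dosed for 24 h, with bidirectional fitting versus DMSO.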

Read-out in test [20]: Interleukin-8 (IL8), CXCL8 (gene 3576)
The experiment in a line: BSK_hDFCGF_IL8: BioMAP Diversity Plus: hDFCGF Assay for Interleukin-8 (IL8) Biomarker Activity (AID 2283058). Particulars: primary human foreskin fibroblasts; actives raise or lower the signal. The procedure, abridged:
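IL-8 levels read by ELISA at 24 hours after dosing human skin fibroblast cultures. Parallel SRB staining assessed overt cytotoxicity, and gain or loss of signal was fitted against DMSO control.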

SMILES strings stand for the structures. Calls of active or inactive are those of the source. Rule for the calls: active = hit-call score of the fitted dose curve at least 0.9, where 1 is the maximum; inactive = score below 0.9.

Consider `O=C(O)C(Cl)(Cl)Cl`, for which the outcome in test [1], in test [2], in test [3], in [4], in [5] and in test [6] was inactive. In addition, the result in [7], in test [8], in [9], in test [10], in test [11] and in test [12] was inactive. Moreover, the result in test [13], in test [14], in test [15], in [16], in test [17] and in test [18] was inactive.
As to `CN(C)N=O`, the result in test [1], in test [2], in [3], in test [4], in [5] and in [6] was inactive. Also, the result in test [19], in test [7], in test [8], in test [9], in test [10] and in test [11] was inactive. Further, the result in test [12], in [13], in [14], in [15], in [16] and in [17] was inactive. In addition, the outcome in test [18] was inactive.
With `CCSC(C)CC1CC(=O)C(C(CC)=NOC/C=C/Cl)=C(O)C1` (stereo not given), the result in test [1], in [2], in [4], in test [20], in [5] and in [6] was inactive. Moreover, the result in test [19], in test [7], in test [8], in test [9], in test [10] and in [11] was inactive. Moreover, the result in [12], in test [13], in test [14], in [15], in [16] and in test [17] was inactive. The result in test [18] was inactive.
As for `CCCCCCCCC(=O)NCc1ccc(O)c(OC)c1`, the AC50 (as a rule, the midpoint of the concentration-response curve, whichever way the signal moves) in [1] was 20 µM (active); in [3], 25.6 µM (active); in test [11], 0.155 µM (active). Moreover, the outcome in test [2], in test [4], in [20], in test [5], in test [6] and in [7] was inactive. Moreover, the result in test [8], in test [9], in test [10], in test [12], in [13] and in test [14] was inactive. The outcome in test [15], in [16], in test [17] and in [18] was inactive.
Consider `O=[N+]([O-])c1ccc2c3c(cccc13)CC2`, for which the outcome in [1], in test [2], in test [4], in [7], in [8] and in test [9] was inactive. Besides, the result in test [10], in test [11], in [12], in test [13], in [14] and in test [15] was inactive. The outcome in test [17] and in test [18] was inactive. The AC50 is 27.7 µM (active) in test [5], 10.6 µM (active) in test [6] and 11.4 µM (active) in [16].
`CC(C)(OO)c1ccccc1`: the outcome in test [1], in test [2], in test [12], in test [13], in [14] and in [15] was inactive. Moreover, the result in test [16], in test [17] and in test [18] was inactive. Besides, the concentration at half-maximal activity (AC50) in test [4] was 35.8 µM (active); in test [20], 38.1 µM (active); in test [5], 6.71 µM (active); in test [6], 28.9 µM (active); in test [7] it was 34.7 µM (active); in [8], 34.4 µM (active). Further, the results for the concentration at half-maximal activity (AC50) in [9], in [10] and in [11] were 37.1 µM (active), 28.6 µM (active) and 30.4 µM (active), respectively.
